Source: PubChem BioAssay
Most compounds without a hit are left out; they make up all but 4% or so of the library.
KKLEB tox – reduces viability of KKLEB cystic fibrosis airway cells; KKLEB CF airway cells viability, ATPlite luminescence, overnight; active compounds read low; cells stimulated with P. aeruginosa culture filtrate; activity change (cytotoxicity), % at 5 µM; hit rate 0.36% among 360,000; AID 602141;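 active means corrected activity change at or below -50% at 5 µM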
HIF-2a block – blocks HIF-2a reporter activity; hit rate 0.72% among 360,000; 786-0 RCC cells HIF-2a reporter, luciferase luminescence, overnight; inhibition, % at 18.8 µM;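 active means inhibition of the luminescence signal of 40% or more relative to plate controls, in a single-dose primary screen at 18.75 µM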
Peg3 prom inh-1 – reduces Peg3 promoter-driven luciferase expression in HeLa | HeLa PEG-Prom luciferase reporter, luminescence, overnight | inhibition, % at 20 µM | hit rate 1.7% among 360,000 | AID 588405;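 active means inhibition of at least 50% at 20 µM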
CF NFkB block – cystic fibrosis NF-kB activation inhibition. hit rate 0.86% among 360,000. inhibition, % at 5 µM. KKLEB NF-kB-GFP reporter, PAF-induced, GFP fluorescence overnight;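 active means at least 50% inhibition at 5 µM, scaled per plate between neutral and stimulator controls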;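 further: PAF is a Pseudomonas aeruginosa culture filtrate used as stimulus; plate controls were PAF-stimulated DMSO wells for no effect and unstimulated DMSO wells for full effect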
TROY signal inh – TROY signaling inhibition | Q293 LMP1-TROYcd NF-kB luciferase reporter, 4 h | inhibition, % at 10 µM | hit rate 0.98% among 360,000;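 active means compounds whose plate-normalised and pattern-corrected inhibition of the luciferase reporter signal at the single screening dose is 50% or more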
TWEAK-Fn14 inh – TWEAK-Fn14 signaling inhibition; TWEAK-stimulated Fn14 reporter cells, luciferase luminescence, 8 h; inhibition, % at 10 µM; hit rate 2% among 360,000; in the data active means inhibition above about 50%
Peg3 prom inh-2 – confirmation of Peg3 promoter inhibitors; shares compounds with Peg3 prom inh-1; HeLa PEG-Prom luciferase reporter, luminescence, overnight; inhibition, % at 20 µM; hit rate 84% among 1,300; AID 602417;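 active means at 20 µM dose, 40% or more inhibition averaged across four replicates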
* = called active by the depositor; / = no result given.

SMILES | KKLEB tox | HIF-2a block | Peg3 prom inh-1 | CF NFkB block | TROY signal inh | TWEAK-Fn14 inh | Peg3 prom inh-2
COc1nc(Nc2cccc([N+](=O)[O-])c2)nc(OC)n1 | 6 | -3 | 34 | -23 | 11 | -4 | /
CCOc1ccccc1NC(=O)c1c(NC(=O)CCC(=O)O)sc2c1CCCCC2 | -8 | -1 | 17 | -6 | -8 | -9 | /
CN(C)S(=O)(=O)c1ccc(-c2csc(N/N=C/c3ccc(O)cc3)n2)cc1 | -9 | 23 | 96* | 82* | 69* | 99* | 98*
Cc1ccc(NCCN(C)C)c2c(=O)c3cc(O)ccc3sc12 | -24 | 24 | 106* | -136 | -76 | -116 | 100*
CCN(CC)CCCOc1ccc(Cl)c(Cl)c1 | 1 | 16 | 20 | 1 | -1 | -6 | /
COC(=O)c1ccc2nc(-c3cccc(N)c3)cn2c1 | -6 | 37 | 68* | -6 | 53* | 95* | 11
COc1ccc(CCNC(=O)C2CC(c3cccc(F)c3)=NO2)cc1 (configuration not stated) | 11 | -5 | -14 | -3 | 13 | 6 | /
COC(=O)c1ccc(CNC(=O)Cn2cnc3c(NCc4ccccc4)ncnc32)cc1 | 3 | -4 | 63* | -14 | 3 | -37 | 47*
CN(C)CC1CCC/C(=C\c2ccc(OC(=O)c3ccc(Cl)cc3)cc2)C1=O (configuration not stated) | -8 | 17 | 105* | -18 | -5 | 17 | 100*
Cc1ccc(C)c(N2CCN(C(=O)CCc3nc(-c4ccccc4F)no3)CC2)c1 | -10 | -46 | -9 | 11 | 18 | -5 | /
Cc1nn(CC(=O)NCc2ccc(OC(C)C)cc2)c(=O)c2cc(-c3ccccc3)nn12 | -3 | 10 | 51* | 8 | -4 | 6 | 15
CCCN1C/C(=C/c2cccc([N+](=O)[O-])c2)C(=O)/C(=C/c2cccc([N+](=O)[O-])c2)C1 | -88* | 26 | 111* | 95* | 2 | 7 | 71*
Cc1c(C#N)c(O)n(C)c(=O)c1N=Nc1ccc(S(N)(=O)=O)cc1 | 1 | -76 | -73 | -65 | -31 | -36 | /
Cc1ccc(-c2cn3nc(C)c(C)nc3n2)cc1 | 3 | 2 | 60* | -20 | 0 | -9 | 46*
O=C(Nc1ccc([N+](=O)[O-])cc1)C1COc2ccccc2O1 (configuration not stated) | -14 | -66 | -39 | 10 | -10 | -5 | /
CC1=NN(c2ccccc2)C(=O)/C1=C/C=C/c1ccccc1 | 11 | 68* | 113* | 40 | 27 | 95* | 22
COc1cc(NC(=O)CSc2nc3cc(C)ccc3cc2C)c(C(=O)O)cc1OC | -14 | 23 | 13 | 0 | 11 | 3 | /
COc1cc(OC)c2cc(C(=O)N/N=C/c3ccccc3O)[nH]c2c1 | -3 | 2 | 72* | -2 | 10 | 25 | 59*
O=C(CSc1nnc(NC(=O)c2ccccc2)s1)NCc1ccco1 | 7 | -52 | -71 | -12 | -12 | 21 | /
CC(=O)NC(c1ccccc1)c1cc([N+](=O)[O-])c2cccnc2c1O (configuration not stated) | -1 | 21 | 61* | 17 | 19 | 36 | 63*
COc1ccc2nc(NNC(=O)COc3ccccc3)sc2c1 | -4 | -6 | 8 | 1 | 3 | -4 | /
O=C(NN1CCOCC1)c1cc(Cl)ccc1Cl | 5 | 15 | 8 | -4 | -18 | 0 | /
COc1cc(CNC(C)(C)CO)cc(Br)c1OCc1ccccc1 | -4 | 10 | 0 | 15 | -13 | 5 | /
CCc1nnc(NC(=O)c2ccc(NS(=O)(=O)c3ccccc3)cc2)s1 | 9 | 0 | 22 | -7 | 11 | 6 | /
CC1=C(C(=O)OCc2ccccc2)C(c2ccccn2)c2c(n(C)c(=O)n(C)c2=O)N1 (configuration not stated) | -19 | 18 | 17 | 9 | -13 | 27 | /
SMILES | KKLEB tox | HIF-2a block | Peg3 prom inh-1 | CF NFkB block | TROY signal inh | TWEAK-Fn14 inh | Peg3 prom inh-2
CCN(CC)CCn1c2ccccc2c2cnc(N)c(C#N)c21 | -4 | 36 | 91* | 27 | -4 | -9 | 94*
CCc1ccc(Oc2coc3cc(OCC(=O)Nc4cc(C)ccc4C)ccc3c2=O)cc1 | -20 | 5 | 54* | 14 | 11 | -71 | 43*
Cc1cc(F)ccc1-c1cc(C(=O)NCc2cc(C(F)(F)F)cc(C(F)(F)F)c2)[nH]n1 | 21 | -15 | 5 | -23 | 30 | -53 | /
CC1CCN(c2nc3ccc(C(=O)O)cc3s2)CC1 | 7 | 89* | 106* | -7 | 34 | 96* | 87*
Cc1ccc(C2=C(O)c3ccccc3C(=O)C2=O)cc1 | 0 | 1 | 2 | 14 | -16 | 3 | /
O=C(c1ccc(Cl)cc1)N1CCN(c2ccc([N+](=O)[O-])c(NCc3cccnc3)c2)CC1 | 0 | 33 | 55* | 5 | 25 | 2 | 49*
COc1ccc(CN2CCN(C(=O)c3cc(-c4cccnc4)nc4ccc(Cl)cc34)CC2)c(OC)c1OC | -22 | 12 | 94* | 2 | 12 | 26 | 56*
O=C(/C=C/c1ccc(F)cc1)NC(=S)NNC(=O)c1cnccn1 | 1 | -2 | 55* | 22 | 3 | 0 | 40*
Cc1noc(NS(=O)(=O)c2ccc(NC(=O)C34CC5CC(C3)CC(n3cnc(Br)n3)(C5)C4)cc2)c1C | 0 | 23 | -3 | -1 | 10 | 8 | /
CN1CCN(c2nc(-c3ccccc3)nc3c2oc2ccccc23)CC1 | -2 | 9 | 66* | -59 | -18 | -20 | -3
O=C(O)CN1C(=O)/C(=C\c2ccccc2OCc2ccccc2)SC1=S | -1 | 2 | 2 | 4 | 3 | -5 | /
COc1ccc(C[C@H]2CN3C(=NC[C@@H]3Cc3ccc(O)cc3)N2C[C@H](C)NC(=O)c2ccc(C)c(Br)c2)cc1 | -16 | -20 | 101* | 8 | 4 | -54 | 97*
O=C(Nc1ccccn1)c1ccc([N+](=O)[O-])o1 | -4 | -12 | -6 | 31 | -16 | 5 | /
CCOC(=O)c1cc(C)n(-c2ccc(Cl)cc2)c1C | -8 | -48 | -38 | 13 | -25 | 7 | /
O=C(NN=Cc1c(F)c(F)c(F)c(F)c1F)c1ccc(NS(=O)(=O)c2cccs2)cc1 | -21 | 12 | 57* | 35 | 0 | 44 | 37
CCOc1ccc(C(=O)O/N=C(\N)c2ccccn2)cc1 | -28 | 68* | 114* | 13 | 87* | 103* | 95*
